# Many of the other results were omitted from the sample, so the strongest signals are more common in it than they were.
# Legend:
# Test in all cases: glycan array binding signal (z-score within array); higher = stronger binding
# Details in all cases: glycan notation: IUPAC condensed, linker removed
# Fuc(a1-2)Gal(b1-4)GlcNAc = molecular target: Fuc(a1-2)Gal(b1-4)GlcNAc
# Outline: (§1)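 Glycan array binding is given as a within-array Z-score, which can be read as non-binding when negative. The arrays, 3228 of them, came from the Consortium for Functional Glycomics database and were retained only where the protein sequence was available. Z-scores were averaged across arrays of the same protein sequence at different concentrations or buffers and across linkers.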
# [1] = molecular target: Fuc(a1-2)Gal(b1-4)GlcNAc(b1-3)Gal(b1-4)GlcNAc(b1-3)Gal(b1-4)GlcNAc
# Outline: as §1
# Fuc(a1-2)[Gal(a1-3)]Gal = molecular target: Fuc(a1-2)[Gal(a1-3)]Gal
# Outline: as §1
# Gal(a1-3)Gal(b1-4)GlcNAc = molecular target: Gal(a1-3)Gal(b1-4)GlcNAc
# Outline: as §1
# [2] = molecular target: Gal(a1-3)[Gal(a1-4)]Gal(b1-4)GlcNAc
# Outline: as §1
# [3] = molecular target: Gal(b1-4)GlcNAc(b1-6)GalNAc
# Outline: as §1
# Gal3S(b1-4)Glc = molecular target: Gal3S(b1-4)Glc
# Outline: as §1
# Gal4S(b1-4)GlcNAc = molecular target: Gal4S(b1-4)GlcNAc
# Outline: as §1
# Gal6S(b1-4)Glc = molecular target: Gal6S(b1-4)Glc
# Outline: as §1
# [4] = molecular target: GlcNAc(b1-3)[GlcNAc(b1-6)]GlcNAc(b1-4)GlcNAc
# Outline: as §1
# [5] = molecular target: Man(a1-2)Man(a1-2)Man(a1-6)[Man(a1-3)]Man
# Outline: as §1
# [6] = molecular target: Neu5Ac(a2-3)Gal(b1-4)GlcNAc(b1-3)Gal(b1-4)GlcNAc(b1-3)Gal(b1-4)GlcNAc
# Outline: as §1
# [7] = molecular target: Neu5Ac(a2-3)Gal(b1-4)[Fuc(a1-3)]GlcNAc
# Outline: as §1
# [8] = molecular target: Fuc(a1-2)Gal6S(b1-4)GlcNAc
# Outline: as §1
# [9] = molecular target: Fuc(a1-3)[Gal3S(b1-4)]Glc
# Outline: as §1
# Gal(a1-3)Gal(b1-3)Glc = molecular target: Gal(a1-3)Gal(b1-3)Glc
# Outline: as §1
# Gal(a1-4)GlcNAc = molecular target: Gal(a1-4)GlcNAc
# Outline: as §1
# Gal(a1-6)Glc = molecular target: Gal(a1-6)Glc
# Outline: as §1
# Gal(b1-3)Gal = molecular target: Gal(b1-3)Gal
# Outline: as §1
# [10] = molecular target: Gal(b1-3)GalNAc(b1-3)Gal(b1-4)GlcNAc
# Outline: as §1
# [11] = molecular target: Gal(b1-4)GlcNAc(b1-2)Man(a1-3)[Gal(b1-4)GlcNAc(b1-2)Man(a1-6)]Man(b1-4)GlcNAc(b1-4)GlcNAc
# Outline: as §1
# Gal3S(b1-4)Glc6S = molecular target: Gal3S(b1-4)Glc6S
# Outline: as §1
# Gal3S(b1-4)GlcNAc = molecular target: Gal3S(b1-4)GlcNAc
# Outline: as §1
# Gal3S(b1-4)GlcNAc6S = molecular target: Gal3S(b1-4)GlcNAc6S
# Outline: as §1
# Gal3S6S(b1-4)GlcNAc6S = molecular target: Gal3S6S(b1-4)GlcNAc6S
# Outline: as §1
# Gal6S(b1-4)Glc6S = molecular target: Gal6S(b1-4)Glc6S
# Outline: as §1
# [12] = molecular target: GalNAc(b1-3)Gal(a1-4)Gal(b1-4)GlcNAc
# Outline: as §1
# Glc(b1-4)Glc = molecular target: Glc(b1-4)Glc
# Outline: as §1
# [13] = molecular target: GlcNAc(b1-4)GlcNAc(b1-4)GlcNAc(b1-4)GlcNAc(b1-4)GlcNAc(b1-4)GlcNAc
# Outline: as §1
# [14] = molecular target: Man(a1-3)[Man(a1-6)]Man(b1-4)GlcNAc(b1-4)GlcNAc
# Outline: as §1
# Man(b1-4)GlcNAc = molecular target: Man(b1-4)GlcNAc
# Outline: as §1
# [15] = molecular target: Neu5Ac(a2-3)Gal(b1-3)GalNAc
# Outline: as §1
# [16] = molecular target: Neu5Ac(a2-3)Gal(b1-4)GlcNAc(b1-3)Gal(b1-4)GlcNAc
# Outline: as §1
# [17] = molecular target: Neu5Ac(a2-3)Gal(b1-4)GlcNAc(b1-6)[Gal(b1-3)]GalNAc
# Outline: as §1
# [18] = molecular target: Neu5Ac(a2-3)Gal(b1-4)GlcNAc6S
# Outline: as §1
# [19] = molecular target: Neu5Ac(a2-3)Gal(b1-4)[Fuc(a1-3)]GlcNAc(b1-3)Gal
# Outline: as §1
# [20] = molecular target: Neu5Ac(a2-8)Neu5Ac(a2-3)Gal(b1-4)Glc
# Outline: as §1
# [21] = molecular target: Neu5Ac(a2-8)Neu5Ac(a2-3)[GalNAc(b1-4)]Gal(b1-4)Glc
# Outline: as §1
# [22] = molecular target: Neu5Gc(a2-3)Gal(b1-3)GlcNAc
# Outline: as §1
Binder,glycan array binding signal (z-score) (Fuc(a1-2)Gal(b1-4)GlcNAc),glycan array binding signal (z-score) [1],glycan array binding signal (z-score) (Fuc(a1-2)[Gal(a1-3)]Gal),glycan array binding signal (z-score) (Gal(a1-3)Gal(b1-4)GlcNAc),glycan array binding signal (z-score) [2],glycan array binding signal (z-score) [3],glycan array binding signal (z-score) (Gal3S(b1-4)Glc),glycan array binding signal (z-score) (Gal4S(b1-4)GlcNAc),glycan array binding signal (z-score) (Gal6S(b1-4)Glc),glycan array binding signal (z-score) [4],glycan array binding signal (z-score) [5],glycan array binding signal (z-score) [6],glycan array binding signal (z-score) [7],glycan array binding signal (z-score) [8],glycan array binding signal (z-score) [9],glycan array binding signal (z-score) (Gal(a1-3)Gal(b1-3)Glc),glycan array binding signal (z-score) (Gal(a1-4)GlcNAc),glycan array binding signal (z-score) (Gal(a1-6)Glc),glycan array binding signal (z-score) (Gal(b1-3)Gal),glycan array binding signal (z-score) [10],glycan array binding signal (z-score) [11],glycan array binding signal (z-score) (Gal3S(b1-4)Glc6S),glycan array binding signal (z-score) (Gal3S(b1-4)GlcNAc),glycan array binding signal (z-score) (Gal3S(b1-4)GlcNAc6S),glycan array binding signal (z-score) (Gal3S6S(b1-4)GlcNAc6S),glycan array binding signal (z-score) (Gal6S(b1-4)Glc6S),glycan array binding signal (z-score) [12],glycan array binding signal (z-score) (Glc(b1-4)Glc),glycan array binding signal (z-score) [13],glycan array binding signal (z-score) [14],glycan array binding signal (z-score) (Man(b1-4)GlcNAc),glycan array binding signal (z-score) [15],glycan array binding signal (z-score) [16],glycan array binding signal (z-score) [17],glycan array binding signal (z-score) [18],glycan array binding signal (z-score) [19],glycan array binding signal (z-score) [20],glycan array binding signal (z-score) [21],glycan array binding signal (z-score) [22]
"RegIIIalpha (Mus musculus), O09037 (protein) MLPHLVLNSISWMLLSCLLFVFQVQGEDFQKEVPSPRTSCPMGYKAYRSHCYALVMTPKSWFQADLVCQKRPSGHLVSILSGGEASFVSSLVNGRVDNYQDIWIGLHDPTMGQQPNGGGWEWSNSDVLNYLNWDGDPSSTVNRGHCGSLTASSGFLKWGDYYCDGTLPFVCKFKQ",-0.094,0.048,-0.098,-0.089,0.002,-0.096,-0.096,0.116,-0.072,-0.081,-0.092,0.002,-0.054,–,–,–,–,–,–,–,–,–,–,–,–,–,–,–,–,–,–,–,–,–,–,–,–,–,–
"FBG4 (Homo sapiens), Q96EF6 (protein) MGARLSRRRLPADPSLALDALPPELLVQVLSHVPPRSLVTRCRPVCRAWRDIVDGPTVWLLQLARDRSAEGRALYAVAQRCLPSNEDKEEFPLCALARYCLRAPFGRNLIFNSCGEQGFRGWEVEHGGNGWAIEKNLTPVPGAPSQTCFVTSFEWCSKRQLVDLVMEGVWQELLDSAQIEICVADWWGARENCGCVYQLRVRLLDVYEKEVVKFSASPDPVLQWTERGCRQVSHVFTNFGKGIRYVSFEQYGRDVSSWVGHYGALVTHSSVRVRIRLS",-0.263,–,–,–,–,–,–,–,–,–,–,–,–,-0.475,-0.408,-0.259,-0.495,1.59,-0.536,-0.307,0.176,2.36,0.201,2.01,6.42,3.24,-0.171,0.332,1.31,0.275,-0.448,-0.559,-0.49,-0.301,0.103,-0.522,-0.41,-0.266,-0.432

# Reference: the supplement of paper PMC8728848
